The campaign covered roughly 39,000 compounds. About 1,500 (3.8%) were called active. Only a selection was taken, and actives are over-represented in it overall.
Tested on: HSkMC (human skeletal muscle cells)
Test: cytotoxicity call (relative viability < 0.9)
Details: 10 µM

Row | Compound | cytotoxicity call
1 | COc1ccc(NC(=O)N(C)C[C@H]2OCCCC[C@@H](C)Oc3ccc(NC(=O)Nc4ccc(C(F)(F)F)cc4)cc3C(=O)N([C@@H](C)CO)C[C@H]2C)cc1 | inactive
2 | C[C@@H]1CN([C@H](C)CO)C(=O)c2cccc(NS(=O)(=O)c3cn(C)cn3)c2O[C@H]1CN(C)C(=O)Nc1ccc(F)cc1 | inactive
3 | CCCn1c(=O)c(C#N)cn(C2CC2)c1=O | inactive
4 | CN(C)CCCCNC(=O)[C@H]1C[C@H]2C(=O)N[C@@H](Cc3ccccc3)C(=O)N2[C@H]1c1cccc(OCCO)c1 | inactive
5 | CC12CCC3c4ccc(O)cc4CCC3C1CCC2OC(=O)CCC1CCCC1 (stereo not given) | active
6 | COc1ccc(O)c(N)c1 | inactive
7 | CN1CCN(C(=O)C[C@@H]2CC[C@@H]3[C@H](COc4ccc(NC(=O)C5CCCCC5)cc4C(=O)N3C)O2)CC1 | inactive
8 | COc1ccc(NC(=O)Nc2cccc3c2O[C@@H](CN(C)Cc2ccc(Oc4ccccc4)cc2)[C@H](C)CN([C@@H](C)CO)C3=O)cc1 | inactive
9 | COc1ccc(S(=O)(=O)Nc2ccc3c(c2)C(=O)N([C@@H](C)CO)C[C@@H](C)[C@@H](CN(C)Cc2ccccc2)OCCCC[C@H](C)O3)cc1 | inactive
10 | CC[N+](C)(CC)Cc1ccccc1 | inactive
11 | COC1=CC(=O)c2ccccc2C1=O | inactive
12 | C[C@H](CO)N1C[C@H](C)[C@H](CN(C)Cc2ccc(Cl)c(Cl)c2)OCCCC[C@H](C)Oc2ccc(NS(=O)(=O)c3ccc(F)cc3)cc2C1=O | active
13 | C[C@H](CO)N1C[C@H](C)[C@H](CN(C)C(=O)Nc2ccc3c(c2)OCO3)OCCCC[C@H](C)Oc2ccc(NC(=O)NC3CCCCC3)cc2C1=O | inactive
14 | COc1cccc(NC(=O)N[C@@H]2C=C[C@@H](CC(=O)N3CCN(C)CC3)O[C@H]2CO)c1 | inactive
15 | C[C@@H]1CCCCO[C@@H](CN(C)C(=O)Nc2cccc3ccccc23)[C@H](C)CN([C@@H](C)CO)C(=O)c2cc(NC(=O)c3ccncc3)ccc2O1 | inactive
16 | CCC(=O)N1Cc2cc(C(=O)Nc3nccs3)nc(-c3cccc(-c4ccccc4OC)c3)c2[C@H]1CCO | active
17 | OCCN1CCOCC1 | inactive
18 | Cc1noc(C)c1NC(=O)N(C)C[C@@H]1Oc2ccc(NC(=O)Cn3cnnn3)cc2CC(=O)N([C@@H](C)CO)C[C@@H]1C | inactive
19 | C[C@@H]1CN([C@H](C)CO)C(=O)c2cc(NC(=O)Nc3ccccc3)ccc2O[C@H]1CN(C)S(=O)(=O)c1cn(C)cn1 | inactive
20 | Cc1ccc(S(=O)(=O)N(C)C[C@H]2OCCCC[C@H](C)Oc3ccc(NC(=O)Nc4ccc(F)cc4)cc3C(=O)N([C@H](C)CO)C[C@@H]2C)cc1 | inactive
21 | CC(C)NC(=O)N(C)C[C@H]1Oc2c(NC(=O)Nc3ccc4c(c3)OCO4)cccc2C(=O)N([C@H](C)CO)C[C@@H]1C | inactive
22 | C[C@H](CO)N1C[C@H](C)[C@@H](CN(C)Cc2cccc(C(F)(F)F)c2)OCc2ccccc2-c2c(n(C)c3ccccc23)C1=O | inactive
23 | C[C@@H]1CN([C@H](C)CO)C(=O)c2c(c3ccccc3n2C)-c2ccccc2CO[C@@H]1CN(C)Cc1ccc(-c2ccccc2)cc1 | inactive
24 | Cc1ccc(S(=O)(=O)Nc2ccc3c(c2)C(=O)N([C@H](C)CO)C[C@@H](C)[C@H](CN(C)C(=O)Nc2cccc4ccccc24)OCCCC[C@H](C)O3)cc1 | inactive

Row | Compound | cytotoxicity call
25 | COc1ccccc1S(=O)(=O)N[C@H]1CC[C@H](CCNC(=O)C2CC2)O[C@H]1CO | inactive
26 | COc1ccc([C@@H]2CC=CC[C@H](C)Oc3ccccc3C(=O)N(C)[C@@H](Cc3ccccc3)C(=O)N2)c(OC)c1 | active
27 | C[C@H]1CN([C@@H](C)CO)C(=O)c2cccc(NC(=O)Nc3ccc(C(F)(F)F)cc3)c2O[C@@H]1CN(C)Cc1ccncc1 | inactive
28 | CO[C@H]1CN(C)C(=O)c2cc(NS(=O)(=O)c3cn(C)cn3)ccc2OC[C@@H](C)N(Cc2cccc(F)c2)C[C@H]1C | inactive
29 | COc1ccc(CN(C)C[C@@H]2OCCCC[C@@H](C)Oc3ccc(NC(=O)Nc4ccc(F)cc4)cc3C(=O)N([C@@H](C)CO)C[C@H]2C)cc1 | inactive
30 | C[C@@H]1CN([C@H](C)CO)C(=O)Cc2cc(NC(=O)Nc3ccc(F)cc3)ccc2O[C@H]1CN(C)CC1CCCCC1 | inactive
31 | O=C(Nc1ccc(Oc2ccc(Cl)cc2)c(Cl)c1)c1cc(I)cc(I)c1O | active
32 | CN1C[C@@H](N)CC1=O | inactive
33 | CC(C)=CCCC(C)(O)C1CC=C(C)CC1 (stereo not given) | active
34 | Cc1ccc(S(=O)(=O)N(C)C[C@H]2Oc3ncc(Br)cc3C(=O)N([C@H](C)CO)C[C@H]2C)cc1 | inactive
35 | COC(=O)C(Cc1ccccc1)NC(=O)C(N)CC(=O)O (stereo not given) | inactive
36 | C[C@@H]1CN([C@@H](C)CO)C(=O)c2c(c3ccccc3n2C)-c2ccccc2CO[C@@H]1CN(C)Cc1ccccc1C(F)(F)F | active
37 | COc1ccc(CN(C)C[C@@H]2Oc3ccc(NS(=O)(=O)c4c(C)noc4C)cc3CC(=O)N([C@H](C)CO)C[C@H]2C)cc1 | inactive
38 | CC(/C=C/C(=O)NO)=C\c1ccccc1OC[C@@H]1[C@H]2C[C@H]3c4[nH]c5ccccc5c4CCN3C[C@@H]2CC[C@@H]1O | inactive
39 | C[C@H](CO)N1C[C@H](C)[C@H](CN(C)Cc2ccc(-c3ccccc3)cc2)Oc2ccc(NS(=O)(=O)c3ccc(F)cc3)cc2C1=O | inactive
40 | Cc1ccc(S(=O)(=O)Nc2ccc3c(c2)C(=O)N([C@@H](C)CO)C[C@@H](C)[C@@H](CN(C)Cc2ccc(Oc4ccccc4)cc2)O3)cc1 | active
41 | COC(=O)C=CC(=O)OC | inactive
42 | Cc1ccc(S(=O)(=O)N(C)C[C@H]2Oc3c(NC(=O)Nc4ccc(C(F)(F)F)cc4)cccc3C(=O)N([C@H](C)CO)C[C@H]2C)cc1 | active
43 | Cc1ccc(S(=O)(=O)N(C)C[C@@H]2Oc3ccc(NC(=O)Nc4ccc(C(F)(F)F)cc4)cc3CC(=O)N([C@@H](C)CO)C[C@@H]2C)cc1 | active
44 | C[C@@H]1CN([C@@H](C)CO)C(=O)Cc2cc(NS(=O)(=O)c3ccc(Cl)cc3)ccc2O[C@H]1CN(C)Cc1ccc(Oc2ccccc2)cc1 | active
45 | C[C@H](CO)N1C[C@H](C)[C@H](CN(C)Cc2ccc(C(F)(F)F)cc2)OCCCC[C@H](C)Oc2ccc(NS(=O)(=O)c3ccc(Cl)cc3)cc2C1=O | active
46 | COc1ccc2c3c([nH]c2c1)[C@@H](CO)N(C[C@]13CCN(CC1)C(=O)Nc1ccc(cc1)F)C(=O)c1ccc(cc1)F | inactive
47 | CNC[C@H]1Oc2ccc(NS(=O)(=O)c3cn(C)cn3)cc2CC(=O)N([C@@H](C)CO)C[C@@H]1C | inactive
48 | COc1ccc2c3c(n(c2c1)C)[C@@H](CO)N(Cc1ccccc1)C[C@]13CCN(CC1)C(=O)Nc1cccc(c1)F | inactive

Row | Compound | cytotoxicity call
49 | COc1ccccc1CNC(=O)C[C@@H]1C[C@H]2c3cc(NC(=O)c4ccc5c(c4)OCO5)ccc3O[C@H]2[C@H](CO)O1 | active
50 | Cc1noc(C)c1S(=O)(=O)Nc1ccc2c(c1)C(=O)N([C@H](C)CO)C[C@H](C)[C@H](CN(C)C(=O)Nc1cccc3ccccc13)OCCCC[C@@H](C)O2 | inactive
51 | CC(=O)OC1CC(O)C(C)(C)C2CC(OC(C)=O)C3(C)C(CCC4(C)C(c5ccoc5)OC(=O)C5OC543)C12C (stereo not given) | inactive
52 | Cc1ccc(S(=O)(=O)N(C)C[C@H]2Oc3ccc(NC(=O)CCN4CCOCC4)cc3C(=O)N([C@H](C)CO)C[C@@H]2C)cc1 | inactive
53 | CN1C(=O)c2cc(NS(=O)(=O)c3cccc(F)c3)ccc2OC[C@H]2O[C@H](CC(=O)NCCN3CCCCC3)CC[C@@H]21 | inactive
54 | C[C@H](CO)N1C[C@H](C)[C@H](CN(C)Cc2ccncc2)Oc2c(NC(=O)Nc3cccc4ccccc34)cccc2C1=O | inactive
55 | O=c1[nH]cc(F)c(=O)[nH]1 | inactive
56 | Cc1ccccc1[C@@H](c1ncccc1C)N(C)C(=O)C1CCN(CCOc2ccc3ccccc3c2)CC1 | inactive
57 | C/C=C1\[C@@H](O[C@H]2O[C@@H](CO)[C@@H](O)[C@@H](O)[C@@H]2O)OC=C(C(=O)OC)[C@H]1CC(=O)OC[C@H]1[C@H](C)[C@H](OC(=O)C[C@@H]2C(C(=O)OC)=CO[C@H](O[C@H]3O[C@@H](CO)[C@@H](O)[C@@H](O)[C@@H]3O)/C2=C\C)C[C@@H]1[C@H](CO)COC(=O)C[C@@H]1C(C(=O)OC)=CO[C@@H](O[C@H]2O[C@@H](CO)[C@@H](O)[C@@H](O)[C@@H]2O)/C1=C\C | inactive
58 | C[C@@H]1CCCCO[C@H](CN(C)S(=O)(=O)c2cccs2)[C@@H](C)CN([C@H](C)CO)C(=O)c2cc(NC(=O)Nc3ccc(C(F)(F)F)cc3)ccc2O1 | inactive
59 | COc1ccc(NC(=O)Nc2cccc3c2O[C@H](CN(C)Cc2ccc(-c4ccccc4)cc2)[C@@H](C)CN([C@H](C)CO)C3=O)cc1 | inactive
60 | NC(=O)C1CCCN1C(=O)C(Cc1c[nH]cn1)NC(=O)C1CCC(=O)N1 (stereo not given) | inactive
61 | COc1ccc(NC(=O)Nc2ccc3c(c2)C(=O)N([C@@H](C)CO)C[C@H](C)[C@H](CN(C)Cc2ccc(Cl)c(Cl)c2)OCCCC[C@@H](C)O3)cc1 | inactive
62 | O=C(Nc1ccc(F)cc1)N[C@@H]1C[C@@H]2O[C@@H](CO)CC[C@@H]2O[C@@H]1CCc1ccc(-c2ccccc2)cc1 | inactive
63 | C[C@@H]1CN([C@@H](C)CO)S(=O)(=O)c2ccc(-c3ccccc3F)cc2O[C@H]1CN(C)Cc1cncnc1 | inactive
64 | CN1C(=O)c2cc(NC(=O)Nc3cccc(C#N)c3)ccc2OC[C@H]2O[C@@H](CC(=O)Nc3ccc4c(c3)CCC4)CC[C@@H]21 | inactive
65 | C[C@H]1O[C@@H](O[C@H]2CC[C@@]3(C)[C@@H](CC[C@@]4(C)[C@@H]3CC=C3[C@H]5C[C@](C)(C(=O)O)CC[C@]5(C(=O)O[C@H]5O[C@@H](CO)[C@@H](O)[C@@H](O)[C@@H]5O)CC[C@@]34C)[C@@]2(C)CO)[C@@H](O)[C@@H](O[C@H]2O[C@@H](CO)[C@@H](O)[C@@H](O)[C@@H]2O)[C@@H]1O | inactive
66 | C[C@@H]1CN([C@H](C)CO)C(=O)c2cccc(NC(=O)c3ccc(-c4nccs4)cc3)c2O[C@@H]1CN(C)Cc1ccc(Cl)c(Cl)c1 | inactive
67 | C[C@H]1CN([C@@H](C)CO)C(=O)c2cccc(NS(=O)(=O)c3ccc(F)cc3)c2O[C@@H]1CN(C)S(=O)(=O)c1cn(C)cn1 | inactive
68 | C[C@@H]1CN([C@H](C)CO)C(=O)Cc2cc(NC(=O)Nc3ccccc3)ccc2O[C@H]1CN(C)Cc1ccc(-c2ccccc2)cc1 | inactive
69 | C[C@H](CO)N1C[C@H](C)[C@@H](CN(C)C(=O)C2CCOCC2)Oc2ncc(-c3cccc(C#N)c3)cc2C1=O | inactive
70 | COc1ccccc1C#Cc1ccc2c(c1)O[C@H](CN(C)Cc1cncnc1)[C@@H](C)CN([C@H](C)CO)S2(=O)=O | inactive

From the antibiotic and cytotoxicity screens of Wong et al. (2023)
